# About 8,600 (12%) of roughly 69,000 compounds showed an effect of 50% or more. This excerpt belongs to a sample that is enriched for strong results.
# Test system: Plasmodium berghei
# Assay: Screen against P. berghei liver stage (PbLuc), transformed with Luciferase, at 10uM
# Assay type: functional, HepG2
# Conditions: tested at 10 uM
row,Compound,INHIBITION
1,COCC(=O)NC[C@]1(O)CN(Cc2ccc3c(c2)OCCO3)C[C@H]1O,66.8%
2,Cn1cc(NS(=O)(=O)CCOc2ccc(F)cc2)cn1,-15.29%
3,Cn1ccc(C(=O)N2CCC(c3cc(CCO)n(C)n3)C2)n1 (configuration not stated),-3.94%
4,CC(C)NC(=O)[C@@H]1CN(Cc2ccc3c(c2)OCO3)C[C@H]2OCC[C@H]21,26.5%
5,Cn1ccc2cc(CC3COCCN(C(=O)c4cccnc4)C3)ccc21 (configuration not stated),29.61%
6,CCC(C)C(=O)NCCCn1nc(C)cc1C (configuration not stated),-2.48%
7,CCCNC(=O)c1sccc1N(C)S(=O)(=O)c1ccc(Cl)cc1,23.7%
8,CC[C@@H](c1ccccc1)n1c(CCN)n[nH]c1=O,39%
9,Cc1nc(CN2CCCC(CCc3ccc(F)c(F)c3)C2)c[nH]1 (configuration not stated),55.7%
10,Cc1nc(C)n(CC2CCCN(CC(=O)Nc3ccncc3)C2)n1 (configuration not stated),-0.15%
11,CS(=O)(=O)CCn1ccc(NC(=O)c2c(F)cccc2F)n1,46.1%
12,c1cnn(CC2CCCCN2Cc2nc(-c3ccoc3)no2)c1 (configuration not stated),31.8%
13,O=C(c1ccc2c(c1)OCCCO2)N1CCCC(n2ccnc2)C1 (configuration not stated),42%
14,N#CCCn1cnc2c(Br)cc(Br)cc2c1=O,44.2%
15,COCc1cn(C2CCN(C(=O)Cc3ccsc3)CC2)nn1,34.8%
16,CCc1ccc(C(=O)N2CCCC3(CCCC(=O)N3C)C2)cc1 (configuration not stated),30.9%
17,O=C(CCN1C(=O)CC2(CCCC2)C1=O)NCCc1nccs1,20%
18,COc1cccnc1NC(=O)COc1ccc(F)cc1F,33.5%
19,CNc1cccc(C2CCCN(C(=O)c3ccncc3)C2)n1 (configuration not stated),42.1%
20,CC(=O)NCCC(Cc1ccccc1)c1ccco1 (configuration not stated),-24.6%
21,CCc1ccc(NC(=O)c2cnc(N3CCCC3)nc2C)cc1,-55.4%
22,CC(C)=CCN1CCC2(CC1)c1ccccc1[C@@H](N1CCSCC1)[C@@H]2O,56.5%
23,c1ccc(N2CCCC3(CCN(Cc4ccsc4)C3)C2)nc1 (configuration not stated),37.1%
24,CS(=O)(=O)N1C[C@@H]2COC[C@@H](CC(=O)N3CCCCO3)[C@@H]2C1,28.2%
25,NC(=O)CN1CCC(OCc2ccc(Cl)c(Cl)c2)CC1,33.1%
26,Cc1nc(C2CCN2c2ncccn2)cc(N(C)C)n1 (configuration not stated),10.9%

row,Compound,INHIBITION
1,CC(=O)Cn1c(C)cc(=O)c2cc(F)ccc21,82.4%
2,Cc1noc(C)c1CN(C)C(=O)NC(C)c1cccs1 (configuration not stated),-55.1%
3,CCCn1nnnc1COC(=O)C1COc2ccccc2O1 (configuration not stated),49%
4,CCc1nc(CC(=O)N2CCn3c(CC)nnc3C2)cs1,-12.33%
5,O=C(O)c1ccccc1-n1cnc(CN2CCCc3ccccc32)c1,23%
6,COCc1nc2cc(NCc3ccc(CO)o3)ccc2o1,90.2%
7,CN(CCCOc1ccccc1Cl)C(=O)CN1C[C@H]2CC[C@@H](CC1=O)N2,17%
8,CCC(CO)N(Cc1ccsc1)CC1CC1 (configuration not stated),50.7%
9,O=C(c1cnccn1)N1CCOC2(CCCN(c3ncccc3F)C2)C1 (configuration not stated),39.5%
10,O=C(c1ccc(C2CCCN2C(=O)c2cscn2)s1)N1CCSCC1 (configuration not stated),-30.6%
11,CN1CCO[C@@H]2CN(S(=O)(=O)c3ccccc3)CC[C@@H]2C1,4.02%
12,Cc1ccc2[nH]c(=O)cc(C(=O)N[C@@H]3C[C@@H](CO)N(C)C3)c2c1,46.7%
13,CC(C)N(C)S(=O)(=O)N(C)Cc1ccc2c(c1)OCO2,54.3%
14,COCCN(CCN(C)C)C(=O)NC1CCc2ccccc2C1 (configuration not stated),-65.3%
15,Cc1cn[nH]c1C1CCCCN1C(=O)CCc1ccc(F)cc1 (configuration not stated),2.6%
16,CCc1nnc2n1CCN(C(=O)c1cc(Cl)c[nH]1)C2,24.39%
17,CN(Cc1nnc(C2CCC2)o1)C(C(N)=O)c1cccc(F)c1 (configuration not stated),12.7%
18,CC(C)NC(=O)N1CCN(Cc2ccccn2)CC2(CC(=O)N(C)C2)C1 (configuration not stated),42.4%
19,O=C(c1ccco1)N1CCC(n2nc(-c3cccs3)ccc2=O)CC1,5.11%
20,Cc1cccc(CN2CCCC2c2cccc(Nc3nccs3)n2)c1 (configuration not stated),72%
21,O=c1cc(Cn2cncn2)nc2n1CCCN(Cc1ccoc1)C2,20.5%
22,CC(CNCc1ccc(Br)cc1)Oc1ccccn1 (configuration not stated),13%
23,Cn1cc(C2CCCN2C(=O)CCCOc2ccccc2F)cn1 (configuration not stated),0.914%
24,COc1cccc(CC(=O)N2CC[C@@H]3CN(C)S(=O)(=O)[C@@H]3CC2)c1,-1.28%
25,Cc1ccc2nc(CN3CCN(C4CCCCC4)C(=O)C3)cc(O)c2c1,-46.2%
26,NC(=O)N1CCC2(CC1)CC(=O)N(CC1CCCO1)c1ccccc12 (configuration not stated),54.3%
